Only some compounds are listed: those with a hit (about 2.4% of all), similar ones and a draw of the others.
D2 ag-1: HTS Assay for Allosteric Agonists of the Human D2 Dopamine Receptor: Primary Screen for Agonists. HEK293 T-REx D2 cells, calcium flux agonist mode. activation, % at 2 µM. 340,000 compounds, 0.53% hits;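 active = activation over 3 SD above normal in the single-dose calcium agonist read, cut at about 30% in these data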; also: 0% is about no effect
Target sequence (P14416 whole entry, looked up): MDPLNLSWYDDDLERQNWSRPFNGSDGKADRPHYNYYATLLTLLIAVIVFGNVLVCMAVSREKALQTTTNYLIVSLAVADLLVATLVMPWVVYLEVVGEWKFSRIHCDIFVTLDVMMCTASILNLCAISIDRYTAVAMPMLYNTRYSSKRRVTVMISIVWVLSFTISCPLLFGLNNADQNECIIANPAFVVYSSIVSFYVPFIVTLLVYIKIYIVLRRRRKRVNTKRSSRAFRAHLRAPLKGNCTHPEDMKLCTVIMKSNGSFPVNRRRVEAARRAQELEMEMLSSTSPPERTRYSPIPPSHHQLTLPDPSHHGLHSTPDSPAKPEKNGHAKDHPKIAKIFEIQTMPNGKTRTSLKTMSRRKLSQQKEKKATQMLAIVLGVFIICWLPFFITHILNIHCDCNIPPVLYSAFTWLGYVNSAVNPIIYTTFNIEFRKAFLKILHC
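HEK293 Trex D2 cells, tetracycline-induced, o/n 30 C 5% CO2; no-wash Ca dye, RT 30–90 min; 10-cycle baseline, 23 nl cpd added, kinetic Ca read 180 s; agonist hits = positive Ca response.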
D2 antag: HTS Assay for Allosteric Antagonists of the Human D2 Dopamine Receptor: Primary Screen for Antagonists; 340,000 compounds, 2% hits; HEK293 TREx D2 cells, calcium flux, dopamine EC80; inhibition, % at 10 µM; in the data active = inhibition above about 30%; inactive = below that, where a call was filed; also: 0% is about no effect
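Read-out: kinetic calcium fluorescence (1 cycle/s) in inducible HEK293 T-REx D2 cells after an EC80 dopamine addition that followed 180 s compound preincubation. Loss of the dopamine response indicates antagonism.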
D2 PAM-1: Beta-Arrestin HTS for Positive Allosteric Modulators of the Human D2 Dopamine Receptor: Potentiators | D(2) dopamine receptor (Homo sapiens), P14416 | DiscoveRx D2 beta-arrestin cells, luminescence, 90 min; 100% = 57 uM dopamine signal | potentiation, % (concentration not given with the values) | 360,000 compounds, 0.23% hits | AID 624464, 2012; in the data active = potentiation above about 50%; inconclusive = mostly about 30% to 49%
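PathHunter D2 cells, attached overnight at 37 deg C, received compound in DMSO plus dopamine at EC20 (50 nM final) for 90 min at 37 deg C. Beta-arrestin recruitment was read as luminescence after 1 h with detection reagent at ambient temperature.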
D2 ag-2: Beta-Arrestin HTS for Positive Allosteric Modulators of the Human D2 Dopamine Receptor: Agonists; D(2) dopamine receptor (Homo sapiens), P14416; DiscoveRx PathHunter D2 beta-arrestin, luminescence, 90 min; 100% = 57 uM dopamine signal; activation, % (test concentration not listed); 360,000 compounds, 0.084% hits; in the data active = activation above about 40%; inconclusive = between about 15% and that limit
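Agonist mode: compounds alone added to overnight-plated D2 PathHunter cells for 90 min at 37 C, with 57 uM final dopamine (EC100) defining full response. Beta-arrestin recruitment detected by chemiluminescent reagent, read after 1 h at ambient temperature.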
D2 PAM-2: HTS Assay for Positive Allosteric Modulators of the Human D2 Dopamine Receptor: Primary Screen for Potentiators; 340,000 compounds, 0.34% hits; D(2) dopamine receptor (Homo sapiens), P14416; potentiation, % at 10 µM; HEK293 T-REx D2, calcium flux, EC20 dopamine potentiation;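 active = potentiation over 3 SD above the plate norm, cut at about 30% in these data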; also: 0% is about no effect
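Using a no-wash calcium dye in inducible, force-coupled HEK293 Trex cells expressing D2, we tracked fluorescence each second for 180 s after compound, then for 180 s after EC20 dopamine to detect augmented signalling.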
An asterisk follows results filed as active; ? = inconclusive; nt = no result given.

SMILES | D2 ag-1 | D2 antag | D2 PAM-1 | D2 ag-2 | D2 PAM-2
COc1ccc(OC)c(CN2CCCCCC2)c1 | -1 | -7 | -15 | -1 | -8
c1ccc2c(-c3cc(NCc4ccncc4)n4nccc4n3)cccc2c1 | nt | nt | -3 | 3 | nt
CCCCn1c(SCC(=O)Nc2cc(C)on2)nnc1-c1cccs1 | 1 | 6 | -14 | -4 | 6
CN(C(=O)CSc1nnc(COc2ccccc2)o1)c1ccccc1 | -1 | nt | nt | nt | -1
COc1cc(O)c(C(CCN2CCN(c3ccccc3)CC2)c2ccc(N(C)C)cc2)c(OC)c1 (centres undefined) | 1 | 32* | -24 | -1 | -17
CCN(CC)S(=O)(=O)c1cc(NC(=O)C2CCN(c3ncnc4sc(C)c(C)c34)CC2)ccc1Cl | -1 | 36* | -25 | -1 | -16
CC(C)c1nnc(N2C(=O)C(O)=C(C(=O)c3cccs3)C2c2ccccc2)s1 (centres undefined) | 166* | 48* | -2 | -2 | 3
CN1C[C@@H]2[C@@H]3C(=O)N(C)C(=O)[C@@H]3[C@](Cc3ccccc3)(C1=O)N2C(=O)c1ccc(Cl)cc1 | nt | nt | -6 | 2 | nt
Cc1ccc(NC2=C(Cl)C(=O)OC2NC(=O)c2ccccc2)cc1 (centres undefined) | 1 | 55* | -6 | -1 | -4
CCOC(=O)c1cc2n(c1/N=C/N(C)C)-c1ccccc1C2=O | 36* | 15 | -4 | -4 | 4
COc1ccc(CN(C)c2ccc(S(=O)(=O)N3CCN(C)CC3)cc2[N+](=O)[O-])cc1OC | -2 | -7 | -22 | -2 | 1
COc1ccccc1OC(=O)C1CC(=O)N(c2ccc(Cl)cc2)C1 (centres undefined) | -2 | 0 | 10 | 1 | 34*
COc1ccc(NC(=O)c2c(C)oc3ccc(O)c(CN4CCCCCC4)c23)cc1Cl | -1 | nt | nt | nt | nt
CCOC(=O)c1ccc(NS(=O)(=O)c2cc3c(cc2C)n(C)c(=O)c(=O)n3C)cc1 | -1 | nt | nt | nt | 5
CCOc1cc(C(=O)Nc2ccc([N+](=O)[O-])cn2)cc(OCC)c1OCC | 0 | 69* | -10 | -5 | -31
COc1cc(OC)c(C2=Nc3ccc(Br)cc3C(c3ccccc3)N2CC(=O)NN)cc1OC (centres undefined) | 0 | 78* | -4 | -6 | -19
COc1ccc(-c2cnnn2-c2ccc(NC(=O)c3c(F)cccc3F)cc2)cc1 | 1 | nt | nt | nt | 5
CCOC(=O)c1c(C(=O)OCC)c(C)n(CCc2ccc(OC)c(OC)c2)c1C | -3 | 33* | 28 | 2 | 0
CCc1ccccc1N1CC(c2nc3ccccc3n2CCC2CCCCC2)CC1=O (centres undefined) | 1 | nt | nt | nt | -2
COC(=O)c1ccc(-c2ccc(/C=N/N3C(=O)C4C5C=CC(C6CC56)C4C3=O)o2)cc1 (centres undefined) | 0 | 1 | -5 | -2 | -3
COc1ccccc1CNC(=O)Cn1c(=O)oc2cc(S(=O)(=O)NCc3ccccc3)ccc21 | 0 | nt | nt | nt | 13
Cc1cccc(OCc2nnc(SCC(=O)Nc3ccc(C)cc3C)o2)c1 | -2 | nt | nt | nt | 13
COc1ccc(-c2cc(C(C)=O)c(C)n2CCC(=O)NCc2ccc(F)cc2)cc1 | 1 | nt | nt | nt | -13
COc1ccc(C(=O)NCC(c2cccnc2)N2CCc3ccccc3C2)cc1OC (centres undefined) | 0 | nt | nt | nt | 0
Cc1ccc(S(=O)(=O)Nc2cccc3cccnc23)cc1 | -1 | -16 | -33 | -6 | -11
SMILES | D2 ag-1 | D2 antag | D2 PAM-1 | D2 ag-2 | D2 PAM-2
CCOc1ccc(CCNC(=O)CCc2cn(Cc3ccc(F)cc3)c3ccccc23)cc1 | 1 | nt | nt | nt | 4
Cc1ccc(S(=O)(=O)N2[C@H](C(C)C)[C@H]3[C@H]4C(=O)N(c5ccccc5)C(=O)[C@H]4CC(=O)[C@H]3[C@@H]2c2ccccc2)cc1 | nt | nt | 0 | 14 | nt
CCOC(=O)C1=C(C)N=C2SC(C)C(=O)N2C1c1ccc(OC(C)=O)c(OC)c1 (centres undefined) | 0 | 11 | -3 | -2 | 38*
CCc1nc2c(c(=O)c3ccccc3n2C)c(=O)n1C1CCCCCC1 | 58* | 25 | -13 | -1 | -10
COc1cccc(NC(=O)C2CCCN2C(=O)Nc2cccc(F)c2)c1 (centres undefined) | 0 | 2 | 3 | -2 | -2
COc1ccc(N(CC(=O)N/N=C/c2ccc(C(=O)O)cc2)S(=O)(=O)c2ccc(NC(C)=O)cc2)cc1 | 1 | 56* | 0 | 2 | -7
COc1ccc(CC(C)N2CCN(c3ccccc3OC)CC2)cc1OC (centres undefined) | 22 | 89* | -16 | -2 | -25
CN(C)S(=O)(=O)c1cc(NC(=O)Cn2ccsc2=N)ccc1Cl | 0 | -13 | 30 | 0 | -17
COc1cc(C(=O)O/N=C(\N)c2ccc([N+](=O)[O-])cc2)cc(OC)c1OC | 1 | 13 | 15 | 8 | -6
Cc1cc(NC(=O)CSc2nc(C(C)C)nc3sc(C)c(C)c23)no1 | 0 | 35* | 3 | 7 | 6
O=C(Nc1ccccc1C(F)(F)F)N1CCOc2ccc(Cl)cc21 | 0 | nt | nt | nt | -13
COC(=O)c1ccc2c(=O)n(CCCCCC(=O)N3CCN(c4cc(C)ccc4C)CC3)c(=O)[nH]c2c1 | 1 | nt | nt | nt | -4
CC(C)Cc1cc(CN2CCCC(CO)(Cc3cccc(Cl)c3)C2)[nH]n1 (centres undefined) | 1 | 53* | -13 | -4 | -28
COc1ccccc1N1CCN(CC(=O)N2N=CCC2c2ccccc2)CC1 (centres undefined) | 0 | 42* | -22 | -10 | -18
CCOc1ccc(-c2c(C(=O)N/N=C/c3ccc(Cl)cc3)nnn2-c2nonc2N)cc1 | 0 | -10 | 0 | 6 | 84*
CCOc1ccc(-c2nnc(NC(=O)Cc3ccc(OC)cc3)o2)cc1 | 0 | 35* | -7 | -4 | -8
COc1cc(NCCCn2cnc3c(OC)ncnc32)cc(OC)c1OC | nt | nt | 1 | 0 | nt
CO/N=C(/CS(=O)(=O)Cc1ccccc1Cl)c1ccc(Cl)cc1Cl | 2 | 43* | -16 | -5 | -7
O=C(COC(=O)c1ncc(Cl)c(Cl)c1Cl)Nc1ccc(Cl)cn1 | 0 | 8 | 17 | -2 | 5
CN1CCN(C2=Cc3ccccc3Sc3cc(F)c(Cl)cc32)CC1 | 1 | 74* | -45 | -2 | -26
Cc1ccc(Cn2cc(S(=O)(=O)c3ccc(C(C)C)cc3)c(=O)c3cc4c(cc32)OCO4)cc1 | 0 | 36* | 5 | -3 | 8

Compound activity as filed in PubChem BioAssay.
